# From PubChem BioAssay (NCATS)
# Results filed as inconclusive are left out. A call without a number means that no potency is given here. Activity calls are given as the source filed them. Calls follow the shape of the dose curve; as a rule, active = well fitted inhibition curve with a large enough effect; inconclusive = small, poorly fitted or top-dose-only effect; inactive = flat fitted curve, though single readings scatter.
# Tested on: Zika virus NS2B-NS3 protease
# Test: Primary screen GU AMC qHTS for Zika virus inhibitors (AID 1347154); also: nearly all actives have a fitted effect of over 70% in size
# Conditions: Zika NS2B-NS3 unlinked protease, AMC fluorogenic substrate; series mostly up to 54.1 µM
# Procedure, shortened: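 Unlinked Zika NS2B hydrophilic domain/NS3 protease domain noncovalent complex (25 nM final) in 10 mM Tris-HCl pH 8.0, 0.01% Tween 20, with AMC peptide substrate. Fluorescence (ex 340, em 450 nm) change over 15 min, room temperature; percent inhibition fitted to 4-parameter Hill equation.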
row,Compound,Potency
1,CC(C)(C)OC(=O)c1ncn2c1[C@@H]1CCCN1C(=O)c1c(Br)cccc1-2,inactive
2,CC(Cc1ccccc1)NCc1ccccc1Cl (stereo not drawn),inactive
3,COc1cc(CC#N)cc(OC)c1OC,inactive
4,CN(C)CCc1c[nH]c2ccc(O)cc12,inactive
5,Nc1ccc(Cl)cc1C(=O)c1ccccc1F,inactive
6,CN(C)C(=O)Oc1cc(OC(=O)N(C)C)cc(C(O)CNC(C)(C)C)c1 (stereo not drawn),inactive
7,C[C@]12C=CC(=O)C=C1CC[C@@H]1[C@@H]2CC[C@@]2(C)[C@H]1CC[C@]2(C)O,inactive
8,CN1C(=O)CN=C(c2ccccc2)c2cc([N+](=O)[O-])ccc21,inactive
9,CCN1CCCC1CNC(=O)C(O)(c1ccccc1)c1ccccc1 (stereo not drawn),inactive
10,CCOC(=O)NC(O)C(Cl)(Cl)Cl (stereo not drawn),inactive
11,Cc1nc2ccccc2c(=O)n1-c1ccccc1Cl,inactive
12,CN1C(=O)[C@@H](NC(=O)c2cc3ccccc3[nH]2)N=C(c2ccccc2)c2ccccc21,inactive
13,CC1COC2(c3ccccc3Cl)c3cc(Cl)ccc3NC(=O)CN12 (stereo not drawn),inactive
14,ClCc1cccc(Cl)c1,inactive
15,Cc1nnc2n1-c1sc(CCC(=O)N3CCOCC3)cc1C(c1ccccc1Cl)=NC2,inactive
16,CN1C(=O)CN=C(c2ccccc2)c2cc(Cl)ccc21,inactive
17,CN(C)CCc1c[nH]c2cccc(O)c12,inactive
18,O=C1CN2CCOC2(c2ccccc2Cl)c2cc(Cl)ccc2N1 (stereo not drawn),inactive
